40 compounds from PubChem BioAssay (EPA / NIEHS) can be followed below.

As usually defined, the AC50 is the concentration at which the activity in the assay is half-maximal.

Calls of active or inactive are those of the source. How the source made its calls: active means hit-call score of the fitted dose curve at least 0.9, where 1 is the maximum; inactive means score below 0.9.

Read-out in this test: Monokine induced gamma interferon (MIG), CXCL9 (gene 4283)
Briefly: BSK_SAg_MIG: BioMAP Diversity Plus: SAg Assay for Monokine induced gamma interferon (MIG) Biomarker Activity (AID 2283092). Particulars: primary human HUVEC with PBMC; actives raise or lower the signal. As for the experimental part: BSK_SAg is a cell-based, multiplexed-readout assay that uses umbilical vein endothelium and peripheral blood mononuclear cells, a human vascular primary cell co-culture, with measurements taken at 24 hours after chemical dosing in a 96-well plate.BSK_SAg_MIG is an assay component measured in the BSK_SAg assay. It measures MIG antibody related to regulation of gene expression using ELISA technology.Data from the assay component BSK_SAg_MIG was analyzed into 1 assay endpoint. This assay endpoint, BSK_SAg_MIG, was analyzed with bidirectional fitting relative to DMSO as the negative control and baseline of activity. Using a type of binding reporter, gain or loss-of-signal activity can be used to understand changes in the signaling as they relate to the gene CXCL9. Furthermore, this assay endpoint can be referred to as a primary readout, because this assay has produced multiple assay endpoints where this one serves a signaling function. To generalize the intended target to other relatable targets, this assay endpoint is annotated to the cytokine intended target family, where the subfamily is chemotactic factor.
The levels of cell surface (or secreted, indicated by the prefix "s") biomarker endpoints were measured by ELISA. Overt cytotoxicity to cells in confluent adherent cultures (all systems other than the BT system) was assessed by measuring total protein levels using sulforhodamine B (SRB) staining in parallel cultures at the time of biomarker measurements, indicated as SRB endpoints. For proliferation assays for adherent cell types, individual cell types are cultured at sub-confluence and relative cell numbers quantified by SRB staining at time points optimized for each system (48 h: 3C and CASM3C systems; 72 h: BT and HDF3CGF systems; 96 h: SAg system). SRB was performed by staining cells with 0.1% SRB after fixation with 10% TCA and reading wells at 560 nm.Viability and proliferation of PBMC (T cells) was quantified by Alamar Blue reduction for the SAg and BT systems. For PBMC viability (referred to as PBMC Cytotoxicity within the assay endpoint names), cells were plated (75,000/well in a 96-well plate) and then chemical samples added for 1 h before addition of activators, SEB and TSST-1 (20 ng/mL final concentration each). Cells were incubated for 90 h. Then, Alamar Blue (20 uL/well) (Invitrogen, Cat DAL1100) was added for 6 h, and the plates were read with a fluorescence microplate reader at 546/580 nm (excitation/emission). For PBMC proliferation, cells were plated and activated as above but incubated for only 16 h prior to addition of Alamar Blue. Plates were read after 6 h.
Consider `CCOC(=O)C1=NOC(c2ccccc2)(c2ccccc2)C1`, for which the result was inactive. On to `CCOC(=O)/C=C\C(=O)OCC`, for which the result was inactive. Still for that read-out and setting: under `CCCCCCCCC(CO)CCCCCC` (stereo not given) stands “inactive”; under `CCCCCCCCCCCC(=O)N(C)CC(=O)O`, “inactive”; under `Clc1cc(Cl)c(Cl)c(Cl)c1Cl`, “inactive”. Regarding `C=CC(=O)OCCCCCCOC(=O)C=C`, the concentration at half-maximal activity (AC50) was 7.05 µM (active). `CCCC(C)C(=O)OCC` (stereo not given): the outcome was inactive.

Take `CCN1CN(CC)CN(CC)C1`: the result was inactive. Same read-out and setting: for `CCCCCCCCCCCC(C)=O` the value was “inactive”. For the compound `CC(c1cc(C(C)(C)C)cc(C(C)(C)C)c1O)c1cc(C(C)(C)C)cc(C(C)(C)C)c1O`, the result was inactive. Regarding `Fc1ccc(Br)cc1`, the result was inactive. With `CCCCCC1=CCCC1=O`, the outcome was inactive. Regarding `C=CCCCCCCCCC=O`, the result was inactive. Still for that read-out and setting: for `CC(Cl)COP(=O)(OCC(C)Cl)OCC(C)Cl` (stereo not given) the value was “inactive”. Turning to `CCNc1nc(NC(C)(C)C)nc(OC)n1`, the result was inactive. With `CCCCCCCO`, the outcome was inactive. Take `CCCCCCOC(=O)CCCCC(=O)OCCCCCC`: the result was inactive. As to `C=CC(=O)NCOCCCC`, the outcome was inactive. Turning to `C=C(C)C(=O)OCCCCCCCCCCCC`, the result was inactive. Take `CCOC(=O)C1=NN(c2ccc(Cl)cc2Cl)C(C)(C(=O)OCC)C1` (stereo not given): the result was inactive. On the same count and under the same terms, for `C=CC(=O)NC(C)(C)C` the value was “inactive”. For the compound `Oc1c(Cl)cc(Cl)c(Cl)c1Cl`, the concentration at half-maximal activity (AC50) was 32.2 µM (active). `O=C1CCCCCCCCCCC1`: the result was inactive. Still for that read-out and setting: for `c1ccc2sc(SSN3CCOCC3)nc2c1` the value was “inactive”; for `C1CNCCN1`, “inactive”. Same read-out and setting: under `CC1(C)CC(O)CC(C)(C)N1[O]` stands “inactive”. Same read-out and setting: under `CC=C(C)C=CC=C(C)C` stands “inactive”. Consider `Oc1ccccc1Cc1ccccc1O`, for which the outcome was inactive. In the case of `CC(C)[N+](C)(CCOC(=O)C1c2ccccc2Oc2ccccc21)C(C)C`, the outcome was inactive. Still for that read-out and setting: for `Oc1ccc(/C=C/c2cc(O)cc(O)c2)cc1` the value was “inactive”. As to `C[N+](C)(C)CCCNS(=O)(=O)C(F)(F)C(F)(F)C(F)(F)C(F)(F)C(F)(F)C(F)(F)C(F)(F)C(F)(F)F`, the result was inactive. Take `c1ccc2c(c1)[nH]c1ccccc12`: the result was inactive. Same read-out and setting: under `Cc1c(O)cccc1O` stands “inactive”.

Consider `CC(C)C(=O)OCCc1ccccc1`, for which the outcome was inactive. On to `CC=C(C)C(C)=O`, for which the result was inactive. Still for that read-out and setting: for `Cc1ccc([N+](=O)[O-])cc1N` the value was “inactive”. Same read-out and setting: for `O=C(Cl)c1c(Cl)c(Cl)c(C(=O)Cl)c(Cl)c1Cl` the value was “inactive”; for `CCc1cccc(C)c1N(C(=O)CS(=O)(=O)O)C(C)COC` (stereo not given), “inactive”; for `COc1ccc(C(=O)c2ccccc2)c(O)c1`, “inactive”. As for `CC/C=C\C/C=C\C/C=C\CCCCCCCC(=O)OC`, the AC50 was 37.2 µM (active).
